Laboratory results published in PubChem BioAssay (NCI).
About 79,000 compounds went through this panel and 15% of them were active in at least one assay; those are over-represented in the sample as a whole. No stated cut-off is given here; in the data, active means growth inhibition above about 70%; inactive means the rest.

Legend:
[1] = NCI Yeast Anticancer Drug Screen. Data for the rad50 strain (AID 155);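 further: 0% = growth of vehicle-only cultures of the same strain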; details: S. cerevisiae rad50 strain growth inhibition; at 50.0 µM; hits give high values
Method in brief: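 Genetically altered yeast (DNA repair pathway); compound treatment; growth inhibition vs vehicle ctrl.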

[2] = NCI Yeast Anticancer Drug Screen. Data for the mec2-1 strain (AID 157); details: S. cerevisiae mec2-1 strain, at 50.0 µM, hits give high values
Method in brief: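 Test agents were screened against the mec2-1 yeast strain, with defined DNA repair or cell cycle alteration. Growth was scored as inhibition against vehicle-only controls.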

[3] = NCI Yeast Anticancer Drug Screen. Data for the sgs1 mgt1 strain (AID 161);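 further: 0% = growth of cultures given vehicle only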; details: S. cerevisiae sgs1 mgt1 strain, at 50.0 µM, hits give high values
Method in brief: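 Test agents were incubated with a DNA-repair-mutant yeast strain. Growth was then read and compared against vehicle-treated controls.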

[4] = NCI Yeast Anticancer Drug Screen. Data for the cln2 rad14 strain (AID 165);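 further: 0% = growth equal to vehicle treated cultures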; details: S. cerevisiae cln2 rad14 strain, at 50.0 µM, hits give high values
Method in brief: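 Growth of compound-exposed yeast (cln2 rad14 genotype) measured and expressed as inhibition relative to vehicle.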

[5] = NCI Yeast Anticancer Drug Screen. Data for the bub3 strain (AID 167); details: S. cerevisiae bub3 mutant strain, at 50.0 µM, hits give high values
Method in brief: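 Yeast carrying a defined mutation is treated with each compound, and growth is compared with that of vehicle-exposed cells to give inhibition.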

[6] = NCI Yeast Anticancer Drug Screen. Data for the mlh1 rad18 strain (AID 175); details: S. cerevisiae mlh1 rad18 strain growth inhibition; at 50.0 µM; hits give high values
Method in brief: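 In this whole-cell yeast screen, a strain with altered DNA damage repair is challenged with compound, and its growth is measured against matched vehicle-treated controls.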

Measured: growth inhibition

O/N=C\c1cc2ccccc2c[n+]1Cc1ccc2ccccc2c1Br
inactive: [1] 9.25% | [2] 32.1% | [3] 44.6% | [4] 48% | [5] 2.9% | [6] 38.8%

CC1CCCC/C1=N\N(C)C (configuration not stated)
inactive: [1] -44% | [2] -19.9% | [3] -12.8% | [4] -29.6% | [5] -5.65% | [6] 2.7%

O=C(O)CC/C(=N\Nc1ccc([N+](=O)[O-])cc1[N+](=O)[O-])c1ccccc1
inactive: [1] 0.7% | [2] 26.4% | [3] 44.3% | [4] -18.4% | [5] 16.2% | [6] 30.3%

CC(C)CC(=O)OC1=C(OC(=O)CC(C)C)C(=O)C(OC(=O)CC(C)C)=C(OC(=O)CC(C)C)C1=O
inactive: [1] 36.9% | [2] 15.3% | [3] 39.3% | [4] 29.6% | [5] 7.9% | [6] 25.3%

Cc1cc(Cl)c(Cl)cc1Cl
inactive: [1] 13% | [2] 5.7% | [3] -6.5% | [4] -4% | [5] -6.35% | [6] 2.3%

O=C1C2CC3CC(C2)CC1C3
inactive: [1] 15.1% | [2] -4.5% | [3] 37% | [4] 9.25% | [5] 6.05% | [6] 14.9%

C(=C\c1ccc2ccccc2c1)/c1ccc2ccccc2c1
inactive: [1] 6.75% | [2] 25.6% | [3] 16.6% | [4] 63.5% | [5] 6.85% | [6] 31.4%

CCSc1nc(C)cc(=O)[nH]1
inactive: [1] 28% | [2] -1.35% | [3] 9.6% | [4] 6.15% | [5] 13.2% | [6] 27.9%

COc1cccc2sc(-n3c(C)nc4ccccc4c3=O)nc12
inactive: [1] 33.5% | [2] 12.5% | [3] 54.8% | [4] 17.9% | [5] 51.9% | [6] 40.5%

CC(=NCCN=C(C)c1ccc(Br)cc1)c1ccc(Br)cc1
inactive: [1] 16.9% | [2] -6.95% | [3] -21.8% | [4] -2% | [5] 2.4% | [6] 1.1%

CC(C)(C)CC(C)(C)c1ccc(OCCOc2ccc(C(=O)Nc3ccc([N+](=O)[O-])cc3)cc2)cc1
inactive: [1] 49.9% | [2] -0.3% | [3] 42.5% | [4] 6% | [5] -5.65% | [6] 22.9%

O=C(OCCc1ccccc1)C(O)c1ccccc1 (configuration not stated)
inactive: [1] 11.3% | [2] -6.05% | [3] 3% | [4] 10.7% | [5] 6.6% | [6] -1.3%

COCN(COC)c1nc(CCC(Br)(Br)Br)nc(N(COC)COC)n1
inactive: [1] 36.5% | [2] 11.5% | [3] 21.9% | [4] 37% | [5] -2.85% | [6] 31%

c1ccc2c(c1)CCc1ccccc1N2
inactive: [1] 1.65% | [2] 13.8% | [3] -28.9% | [4] 6.45% | [5] 15.1% | [6] -3.4%

CN(N=O)c1nc2c(C(N)=O)ncn2s1
inactive: [1] 10.2% | [2] 16.4% | [3] 4.95% | [4] 2.2% | [5] 13.9% | [6] 24.1%

CC12CCC(C(=O)n3c1nc1ccccc13)C(C)(C)O2 (configuration not stated)
inactive: [1] 8.15% | [2] -6.85% | [3] -7.45% | [4] 4% | [5] 4.25% | [6] -12.3%

COC(OC)c1cccnc1C
inactive: [1] -25.6% | [2] 16.8% | [3] -25.1% | [4] 6.65% | [5] -23.5% | [6] 7.7%

CCOC(OC(C)=O)[C@@H]1C=C[C@H](C)N(c2ccc([N+](=O)[O-])cc2)O1 (some centres not stated)
inactive: [1] 25.4% | [2] 13.9% | [3] 39.5% | [4] 18.1% | [5] 42.6% | [6] 32.8%

CC(=O)c1cccc(NC(=O)Oc2ccc(Cl)cc2Cl)c1
inactive: [1] 4.55% | [2] 17.9% | [3] 3.25% | [4] 1% | [5] 11.3% | [6] 4.3%

c1ccc2c(c1)oc1ccc3nsnc3c12
inactive: [1] 7.25% | [2] -7.45% | [3] 13.8% | [4] -1.45% | [5] 20.1% | [6] -10.3%

c1ccc(C2OCC(OC3CCCCO3)CO2)cc1 (configuration not stated)
inactive: [1] -0.1% | [2] -26.5% | [3] -24.6% | [4] -5.1% | [5] -9.45% | [6] -2.15%

CCC1(C)C=Cc2c(cc(OC)c3c(=O)c4ccccc4n(C)c23)O1 (configuration not stated)
inactive: [1] -21.8% | [2] -27.4% | [3] -33.8% | [4] -19.6% | [5] 4.05% | [6] -26.4%
